Tau fibril FP: blocks human tau fibril formation measured by polarization. K18 P301L tau heparin fibrillization, Alexa594 FP, 6 h. Potency, µM (top dose mostly 57.7 µM), inactives show top-dose activity, negative = inhibition, usual class: inhibitors. 0.39% of 280,000 active. AID 1468; also: potency is read from the fitted curve at half-maximal effect; nearly all actives have a fitted effect of over 55% in size
Target sequence (P10636 561-689 P618L limits assumed): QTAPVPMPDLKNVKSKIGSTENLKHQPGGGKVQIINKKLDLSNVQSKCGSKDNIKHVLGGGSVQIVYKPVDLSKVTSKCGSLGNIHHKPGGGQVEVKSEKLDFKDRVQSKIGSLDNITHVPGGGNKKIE
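Compound effects on tau fibrillization are measured by Alexa 594 fluorescence polarization (ex 555, em 632 nm). K18 P301L tau is used at 15 uM with 0.24 uM labeled tracer, and 20 uM heparin induces aggregation over 6 hr at 37 C.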
JMJD2E inh: JMJD2E (human) inhibition; 1.6% of 230,000 active; JMJD2E catalytic domain, FDH-coupled NADH fluorescence (FDH is formaldehyde dehydrogenase); B2RXH2; Potency, µM (titrated, usually from 57.1 µM), for inactives: at the top dose activity change, negative = inhibition, most hits filed as inhibitors; AID 2147; active = well fitted inhibition curve with a large enough effect, not every such curve was filed as active; inconclusive = small, poorly fitted or top-dose-only effect, or another doubt; inactive = no such curve, though single readings can be large or run the other way;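 also: potency is read from the fitted curve at half-maximal effect; 0% = wells with enzyme and -100% = buffer wells without enzyme; nearly all actives have a fitted effect of over 50% in size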
Target sequence (B2RXH2 1-337 limits assumed): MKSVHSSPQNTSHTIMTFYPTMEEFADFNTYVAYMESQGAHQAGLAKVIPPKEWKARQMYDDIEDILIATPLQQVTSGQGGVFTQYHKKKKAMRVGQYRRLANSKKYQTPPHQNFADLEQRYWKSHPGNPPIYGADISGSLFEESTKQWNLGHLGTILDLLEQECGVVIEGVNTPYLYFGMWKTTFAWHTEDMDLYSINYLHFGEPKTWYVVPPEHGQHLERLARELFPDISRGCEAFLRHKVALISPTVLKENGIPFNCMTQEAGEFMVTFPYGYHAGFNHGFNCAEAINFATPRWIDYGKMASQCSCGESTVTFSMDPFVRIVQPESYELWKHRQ
Tau fluor cs: counter-screen for tau fibril formation inhibitors | 0.93% of 280,000 active | Potency, µM (series often up to 57.7 µM), for inactives: top-dose activity change, negative = decrease | AID 1463 | tau K18 P301L Alexa594 fluorescence, heparin fibrillization; also: potency is read from the fitted curve at half-maximal effect; nearly all actives have a fitted effect of over 55% in size
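Human K18 P301L tau (15 uM unlabeled plus 0.24 uM Alexa 594-labeled, final) in 100 mM sodium acetate pH 7 was mixed with compound and 20 uM heparin and incubated 6 hr at 37 C.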
PNC assembly inh: blocks assembly of the perinucleolar compartment. PC3M PTB-GFP, PNC prevalence imaging, 16 h; stronger effect = lower value. activity change (PNC), negative = inhibition, % at 10 µM. 3.1% of 140,000 active;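 active = readout at or below -70, meaning at least 70% loss of cells showing the perinucleolar compartment, a nuclear body marking cancer cells; inconclusive = readout between -30 and a set limit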;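 also: plate controls were DMSO wells for no effect and camptothecin positive control wells for full effect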
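PC3M cells stably expressing PTB-GFP, 750–1000 cells/well, treated 16 h at 37 °C with compound (23 nl of library stock), in duplicate. After paraformaldehyde fixation and Hoechst stain, imaged at 20x; PNC prevalence scored by image analysis.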
Tau fibril ThT: tau fibrillization inhibition (ThT binding) | 2.1% of 270,000 active | recombinant tau K18 P301L, heparin-induced fibrillization, ThT fluorescence | Potency, µM (titrated, usually from 57.4 µM), for inactives: at the highest dose activity, negative = inhibition, usual class: inhibitors; also: potency is read from the fitted curve at half-maximal effect; nearly all actives have a fitted effect of over 55% in size
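Fibril formation assay: tau K18 P301L at 15 uM with trace Alexa 594 label, heparin inducer 20 uM, pH 7 sodium acetate buffer, 37 C for 6 hr; endpoint ThT signal.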
NPSR antag: blocks cAMP signaling of the human neuropeptide S receptor | Q6W5P4 | CHO-NPSR cells, cAMP TR-FRET, antagonist mode | Potency, µM (top dose mostly 38.3 µM), inactives show at the highest dose activity change, negative = inhibition, hits mostly inhibitors | 1% of 220,000 active; also: potency is read from the fitted curve at half-maximal effect; nearly all actives have a fitted effect of over 50% in size
An asterisk follows results filed as active; ? = inconclusive; . = no result given; [ ] = dose if it differs, or a comment. Hits are enriched below; roughly 5.1% of the tested compounds scored in any of these assays. Unless noted, calls follow the shape of the dose curve; as a rule, active = well fitted curve in the direction sought with a large enough effect; inconclusive = small, poorly fitted or top-dose-only effect, or another doubt; inactive = no such curve, though single readings can be large; an effect the other way counts as inactive or inconclusive. Unless noted, % is scaled to controls: 0 for no effect and ±100 for the full control effect.

SMILES | Tau fibril FP | JMJD2E inh | Tau fluor cs | PNC assembly inh | Tau fibril ThT | NPSR antag
O=[N+]([O-])c1ccc(O)c2ncccc12 | ? | ? | -17.7% | -8.2 | ? | -31.4%
CCCCCCC/C=C/C1=CC2(C)CC1(C)C(CCCCCCC)CC2=O (stereo unspecified) | -3.2%[11.6 µM] | . | -6.1%[11.6 µM] | . | -3.1%[11.5 µM] | .
CCCn1c2ccccc2c2cnn(CC(=O)N(CCCOC(C)C)Cc3ccco3)c(=O)c21 | 8.1% | . | -1.5% | . | -14.2% | .
O=C(c1ccc(S(=O)(=O)Cc2ccccc2F)c([N+](=O)[O-])c1)N1CCCCCC1 | 11.3% | -1.6% | -15.5% | . | -14.3% | -3.9%
O=C(COc1ccccc1-c1ccccc1)N/N=C/c1ccncc1 | -11.1% | -11.9% | -14.8% | . | -8.8% | 40.0%
COc1cc(C(C#N)N2N=C(c3ccccc3)CC2c2ccccc2)ccc1O (stereo unspecified) | -1.7% | -25.2% | -12.6% | -14.4 | -18.6% | -15.1%[46.1 µM]
NCCc1nnc(SCc2c(F)cccc2Cl)o1 | 2.3% | -5.3% | 6.9% | -103.2* | 5.7% | ?
N=c1c2c(-c3ccccc3)c(-c3ccccc3)n(Cc3ccco3)c2ncn1CCCn1ccnc1 | 3.2% | 2.5% | 9.8% | -98.3* | -4.5% | -16.6%
COc1cc(Nc2nc(SCc3cccc(Cl)c3)nc3ccccc23)cc(OC)c1 | 7.94µM* | . | ? | . | ? | .
Cc1ccc(C)n1-c1sc2c(c1C#N)CCCC2 | 0.1% | -7.8% | -8.4% | -100.0* | -14.5% | ?
COc1cc(/C=C(/C#N)c2nc(-c3cc4ccccc4oc3=O)cs2)ccc1O | 14.8% | . | ? | . | 4.47µM* | .
CCOc1ccc2nc(Cl)c(C3CC(c4ccc(OC)cc4)=NN3S(C)(=O)=O)cc2c1 (stereo unspecified) | 35.5µM* | . | ? | . | -8.4% | .
COc1ccc(CNC(=O)c2sc3nc4n(c(=O)c3c2C)CCCC4)cc1 | 6.6% | . | -4.9% | . | -12.4% | .
Cc1ccc(NC(=O)CSc2nc3ccccc3n2CC(=O)N(C)C2CCCCC2)cc1C | -2.4% | . | 7.9% | . | 9.8% | .
CC1=C(C(=O)Nc2ccccc2)C(c2ccccc2[N+](=O)[O-])NC(=O)N1 (stereo unspecified) | ? | -8.8% | ? | . | 25.1µM* | -5.5%
N#C/C(=C/c1ccc(Br)o1)C(N)=O | 9.6% | -0.3% | 2.9% | -87.1* | 1.0% | -9.2%[46.1 µM]
Cc1ccccc1NC(=O)c1sc2nc3n(c(=O)c2c1C)CCC3 | ? | . | 4.47µM*[quencher] | . | -5.9% | .
COc1ccccc1NC(=O)CNC(=O)c1ccccc1 | -0.9% | 0.8% | 5.0% | 17.6 | 11.5% | -8.1%[46.1 µM]
O=C(O)Cn1cc2c(n1)CCCCC2 | -2.8% | 1.8% | -2.1% | ? | -4.7% | 9.4%[46.1 µM]
CC1=Nc2ccccc2/C1=C/c1sc(=O)n(CC(=O)N2CCCC2)c1O | 12.9% | 7.9% | ? | 24.7 | -19.9% | -7.8%[46.1 µM]
CCOc1cc(-c2cc(-c3ccc(C)cc3)nc(N)c2C#N)ccc1O | -15.4% | 3.5% | ? | 1.3 | -10.6% | ?
CCOc1cc(/C=C(\C#N)c2[nH]nc(N)c2C#N)ccc1O | -3.1% | ? | ? | 41.3 | 14.1µM* | -10.8%[46.1 µM]
Cc1ccccc1-c1cc(=O)c2c(O)cccc2o1 | -2.5% | -5.1% | 5.6% | . | 10.2% | -7.0%
Cc1ccc(S(=O)(=O)Cc2ccc(C(=O)N3CCCCCC3)o2)cc1 | 10.6% | 4.0% | -4.9% | -7.5 | -1.4% | -3.2%[46.1 µM]
O=c1oc2ccccc2cc1-c1nc2c(s1)CCc1ccccc1-2 | 9.0% | -3.9% | 4.3% | 7.7 | 7.0% | -15.1%
CCOc1ccccc1C(=O)Nc1ccc2nc3c(c(Nc4ccc(OC)c(OC)c4)c2c1)CCCC3 | 4.5% | . | ? | . | 10µM* | .
O=C(O)C1CC=CCC1C(=O)Nc1ccc2c(c1)OCCO2 (stereo unspecified) | 11.7% | -4.7% | -2.2% | -118.8* | -19.7% | -6.1%[46.1 µM]
O=C1/C(=C/c2cccnc2)CCc2c1[nH]c1ccccc21 | -0.8% | -9.1% | -23.4% | . | 7.08µM* | 36.3%

Bioassay records as filed in PubChem.
